Laboratory results as given in PubChem BioAssay (NCATS).
Inconclusive results are not listed. A number with no mark means an inactive call. The source made the active and inactive calls. Calls come from the whole dose curve; as a rule, active = well fitted inhibition curve with a large enough effect; inconclusive = small, poorly fitted or top-dose-only effect; inactive = flat fitted curve, though single readings scatter.

These compounds were tested on NIH3T3 (assay: Cytotoxic Profiling of Annotated Libraries Using Quantitative High-Throughput Screening (AID 1296008; note: nearly all actives have a fitted effect of over 60% in size)). Conditions: Five cell lines viability, CellTiter-Glo ATP luminescence, 48-72 h; max response: hits give low values.
Summary of the method: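 Cells exposed to compounds for 48 or 72 hr at 37 degrees Celsius. Viability read as ATP-coupled luminescence with CellTiter-Glo after 10 min at room temperature.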
% is set by controls: 0 for no effect and ±100 for the full control effect; potency is the fitted concentration of half-maximal effect.

| Structure (SMILES) | Potency | max response [%] |
| --- | --- | --- |
| COc1ccc(F)cc1-c1cc(NC(=O)[C@@H]2CCCNC2)ncc1Cl | 1.03 µM (active) | – |
| O=C(O)/C=C/c1ccc(O)c(O[C@@H]2O[C@H](CO)[C@@H](O)[C@H](O)[C@H]2O)c1 | – | 4.37 |
| CC(CO)C1CCC2(C)CC3C(CO)CC(O)C3C(C)(O)C/C=C/12 (stereo not given) | – | 0.217 |
| Cc1cc2c(c(=O)[nH]1)OC(C(O)CC(C)C)O2 (stereo not given) | – | -0.186 |
| CC(=O)O[C@@H]1C[C@@H](OC(C)=O)C(C)(C)/C=C/[C@H](C)[C@H](OC(C)=O)[C@@]2(O)C[C@H](C)[C@H](OC(=O)c3ccccc3)[C@@H]2/C=C/1C | – | -4.04 |
| C=C1CC[C@@H]2[C@@](C)(CO[C@@H]3O[C@H](CO)C(O)[C@H](O)C3O)[C@H](O)CC[C@@]2(C)[C@@H]1CC/C(C)=C/CO (stereo not given in full) | – | -10.1 |
| C/C=C/C=C/C(O)=C1\C(O)=C(C)C(=O)[C@@]2(C)OC(=O)[C@@](C)(NC(=O)/C=C/C(=O)O)[C@@H]12 | – | -1.65 |
| C=CCC1=C[C@]2(OC)[C@H](C)[C@@H](c3ccc(O)c(OC)c3)O[C@]2(OC)CC1=O | – | 0.772 |
| CO[C@H]1C[C@@H]2CC[C@@H](C)[C@@](O)(O2)C(=O)C(=O)N2CCCC[C@H]2C(=O)O[C@H]([C@H](C)C[C@@H]2CC[C@H](n3cnnn3)[C@H](OC)C2)CC(=O)[C@H](C)/C=C(\C)[C@@H](O)[C@@H](OC)C(=O)[C@H](C)C[C@H](C)/C=C/C=C/C=C/1C | – | 0.445 |
| CON(C)C(=O)[C@H](O)[C@H](Cc1ccccc1)NC(=O)c1cc2cc(Cl)ccc2[nH]1 | – | -9.74 |
